Experimental data from a collection of fitness landscapes (doi:10.1016/j.celrep.2020.107928).
The full ranking holds about 81,000 sequences; the median of “one-hybrid fitness for binding parS DNA” is about -0.17, and the highest 2% start at about 0.51. The entries come from a sample that favours the highest values as a whole.

B1: Caulobacter ParB omega fusion; a variant is named by its letters at X, in order, B8GW30 (parent)
chain: MESVVVGEPGMSEGRRGLGRGLSALLGEVDAAPAQAPGEQLGGSREAPIEILQRNPDQPRRTFREEDLEDLSNSIREKGVLQPILVRPSPDTAGEYQIVAGERAWRAAQRAGLKTVPIMVRELDDLAVLEIGIIENVQRADLNVLEEALSYKVLMEKFERTQENIAQTIGKSXSHVANXMRLLXLPDEVQSYLVSGELTAXHARAIAAAADPVALAKQIIEGGLSVRETEALARKAPNLSAGKSKGGRPPRVKDTDTQALESDLSSVLGLDVSIDHRGSTGTLTITYATLEQLDDLCNRLTRGI

Variants of: B1
Assay: one-hybrid fitness for binding parS DNA (scaled: cognate 1, non-cognate 0); higher = stronger binding
Settings: with parS DNA site
How it was run: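 In E. coli USO, a HIS3 reporter with its site placed 19 bp from the promoter was used to select Caulobacter ParB variants randomised at four specificity codons. Growth lasted 48 hours at 37°C on histidine-free M9 containing 0.1 mM IPTG and 5 mM 3-AT. Fitness was taken as the log change in variant-to-wild-type read ratio from Illumina sequencing of pre- and post-selection plasmids, rescaled between the non-cognate and cognate sites.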

one-hybrid fitness for binding parS DNA, 0.925:
RTQT

one-hybrid fitness for binding parS DNA, 0.616:
RWDG

one-hybrid fitness for binding parS DNA, 0.244:
CWHG

one-hybrid fitness for binding parS DNA, 0.461:
RTWN

one-hybrid fitness for binding parS DNA, 0.673:
RRVC

one-hybrid fitness for binding parS DNA, 0.745:
RHKT

one-hybrid fitness for binding parS DNA, 0.203:
RFNK

one-hybrid fitness for binding parS DNA, 0.255:
RHKF

one-hybrid fitness for binding parS DNA, 0.641:
RWWG

one-hybrid fitness for binding parS DNA, 0.254:
RTWH

one-hybrid fitness for binding parS DNA, ≤ 0.2:
PNWL
PCED
HNST
SHDR
PGRS
GDYR
GWST
QTYA
NGRC
RWQM
RWWY
RWCM
RWWR
RWQK
RWDK
RWDF
RWCR
QCIG
ILHY
PETC
RDAC
CSPC
WCDG
TEMT
QRMV
PGQN
YQGC
RRKQ
RRKR
PLTK
INSY
ENFG
RTRK
RTRD
RTYR
RTYK
RTQQ
RGTV
KKRF
SRPQ
ITEL
RTGP
RTSK
RTGR
TRWL
HSDW
HVPD
GQVR
FGAG
NLVS
RHVK
RHVM
RHKK
TMRL
MPLG
YPFR
RTVH
RTVD
RTKR
KCHG

one-hybrid fitness for binding parS DNA, 0.649:
RRKC

one-hybrid fitness for binding parS DNA, 0.741:
RWQG

one-hybrid fitness for binding parS DNA, 0.872:
RTKG

one-hybrid fitness for binding parS DNA, 0.912:
RTGT

one-hybrid fitness for binding parS DNA, 0.979:
RTVG

one-hybrid fitness for binding parS DNA, 0.916:
RTWT

one-hybrid fitness for binding parS DNA, 0.952:
RTYT

one-hybrid fitness for binding parS DNA, 0.352:
RTQM

one-hybrid fitness for binding parS DNA, 0.91:
RTST

one-hybrid fitness for binding parS DNA, 0.637:
RHVT

one-hybrid fitness for binding parS DNA, 0.246:
RTSF

one-hybrid fitness for binding parS DNA, 0.747:
RTRT

one-hybrid fitness for binding parS DNA, 0.441:
RTKN

one-hybrid fitness for binding parS DNA, 0.688:
RWCG
